One assay addresses Albumin (Bos taurus) (UniProt P02769). As to the kind of experiment: bovine serum albumin binders on microarray, profiling panel, artefact control for SMM control protein annotation, biochemical, small-molecule microarray, Alexa647 label, 635/667 nm fluorescence (AID 1118).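 Further: score merges 667 nm emission intensity and signal-to-noise per printed compound spot.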 Particulars: BSA-A647 binding, fluorescence 635 nm, higher = more signal.
A short description of assay [1]: small-molecule microarray binders of probe aXIP, primary screen, biochemical, NeuroSMM set, 635/667 nm fluorescence (AID 1119).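 Further: probe is the protein aXip251-270 applied at 1 µg/mL to compound-printed slides; binding of probe to printed compounds measured as 667 nm fluorescence plus signal to noise.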 The note with it: higher = more signal, called active from +8 up or from −8 down.
Assay [2] in a line: small-molecule binders of probe aNOTCH3, primary screen, biochemical, small-molecule microarray, 635/667 nm fluorescence (AID 1120).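 Further: probe is a biotin-tagged antibody raised against NOTCH3 rather than NOTCH3 protein; score merges spot fluorescence near 667 nm with spot signal to noise.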 The note with it: higher = more signal.
Assay [3] is described as follows: small-molecule binders of probe aNOTCH2, primary screen, biochemical, small-molecule microarray, 635/667 nm fluorescence (AID 1121).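 Further: score merges feature fluorescence read at 667 nm with its signal to noise.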 The note with it: higher = more signal.
For assay [4], the target named is Carbonic anhydrase 2 (Homo sapiens) (UniProt P00918). As to the kind of experiment: CAII small-molecule binders, profiling panel, biochemical, small-molecule microarray, Alexa647-labelled CAII (AID 1122). The note with it: CAII-A647 binding fluorescence, higher = more signal.
Assay [5] in a line: COS7 lysate on small-molecule microarray, probe aHis, 635 nm (AID 1123).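 Further: z-score combines 667nm fluorescence intensity with signal-to-noise per printed compound spot.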 The note with it: COS7 cell lysate, fluorescence, higher = more signal.
The nature of assay [6]: compound binding in COS7 lysate, probe aLAP1, primary screen, cell lysate, small-molecule microarray (AID 1124).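 Further: lysate comes from COS7 cells expressing LAP1 and is applied at 0.3 µg/mL; score merges spot fluorescence near 667 nm with signal-to-noise over triplicate slides.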 Particulars: probe aLAP1, fluorescence, higher = more signal.
For a further assay, the system named is Sam68 (KHDRBS1). The experiment in a line: Sam68 small-molecule binders, primary screen, biochemical, small-molecule microarray, 635 nm fluorescence (AID 1125).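 Further: score merges 667 nm channel intensity with signal to noise over triplicate slides.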 Particulars: small-molecule microarray binding, higher = more signal.
In assay [7] the test system is Chordin-like protein 2 (CHRDL2). As to the kind of experiment: CHRDL2 small-molecule binders, primary screen, biochemical, small-molecule microarray, 635 nm fluorescence (AID 1126).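 Further: printed compound slides probed with Chrdl2 protein at 4 µg/mL for 1 h at 4 C; score merges 667 nm emission intensity with signal to noise over three replicate slides.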 The note with it: small-molecule microarray binding, fluorescence 635 nm; higher = more signal.
Assay [8] deals with Concanavalin-A (Canavalia ensiformis) (UniProt P02866). The experiment in a line: ConA small-molecule binders, primary screen, artefact control for SMM control protein annotation, biochemical, small-molecule microarray, Alexa647 label, 635 nm (AID 1127).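 Further: z combines 667 nm emission intensity with signal-to-noise across three replicate slides.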 The note with it: ConA-A647 binding fluorescence, higher = more signal.

Active and inactive are the calls of the source.

Concanavalin-A (Canavalia ensiformis), sequence (P02866 whole entry, looked up): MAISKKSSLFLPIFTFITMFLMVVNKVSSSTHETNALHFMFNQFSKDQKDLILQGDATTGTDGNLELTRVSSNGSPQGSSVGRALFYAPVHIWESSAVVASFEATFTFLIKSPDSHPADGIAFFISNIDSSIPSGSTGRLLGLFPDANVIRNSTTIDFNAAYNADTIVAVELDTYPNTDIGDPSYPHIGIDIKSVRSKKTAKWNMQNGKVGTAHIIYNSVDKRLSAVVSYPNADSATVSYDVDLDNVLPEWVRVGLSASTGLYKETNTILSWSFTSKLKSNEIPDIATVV
Albumin (Bos taurus), sequence (P02769 whole entry, looked up): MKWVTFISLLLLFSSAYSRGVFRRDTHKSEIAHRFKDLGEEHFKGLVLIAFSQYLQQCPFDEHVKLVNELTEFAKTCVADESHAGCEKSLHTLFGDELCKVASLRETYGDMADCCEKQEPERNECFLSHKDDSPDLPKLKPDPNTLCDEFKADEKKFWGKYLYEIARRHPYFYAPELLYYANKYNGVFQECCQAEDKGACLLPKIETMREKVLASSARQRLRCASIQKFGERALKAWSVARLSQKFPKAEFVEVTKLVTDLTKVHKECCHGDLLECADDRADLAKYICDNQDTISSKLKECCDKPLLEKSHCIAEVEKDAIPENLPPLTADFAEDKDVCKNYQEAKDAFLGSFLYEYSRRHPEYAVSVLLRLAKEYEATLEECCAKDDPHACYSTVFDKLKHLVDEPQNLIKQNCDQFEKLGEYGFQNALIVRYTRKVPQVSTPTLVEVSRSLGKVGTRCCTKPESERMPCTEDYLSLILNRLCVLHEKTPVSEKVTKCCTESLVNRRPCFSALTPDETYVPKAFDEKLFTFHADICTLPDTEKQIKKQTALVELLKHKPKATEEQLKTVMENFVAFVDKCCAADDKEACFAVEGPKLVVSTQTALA

Regarding `C=CCNC(=O)[C@H]1[C@@H]2C(=O)O[C@@H](c3ccccc3)[C@@H](c3ccccc3)N2[C@@H](c2ccc(OCCO)cc2)[C@]12C(=O)Nc1ccc(C#CC3(O)CCCCCC3)cc12`, the composite z-score in the assay with Albumin (Bos taurus) was 0.483; in assay [2], 0.257; in [3], 0.0111; in assay [4] it was 0.184; in [5], 1.29; in [6], 1.09. The composite z-score in the assay with Sam68 (KHDRBS1) is 1.34; in assay [7], 0.721; in assay [8] it was 1.13. The composite Z-score in assay [1] was 0.238 (inactive).
As for `NCCCCCCNC(=O)[C@@H]1C[C@@H]2C(=O)N3CCC[C@H]3C(=O)N2[C@@H]1c1cccc(OCCO)c1`, the composite z-score with Albumin (Bos taurus) was 0.81; in [2], 0.113; in assay [3], -0.15; in assay [4] it was 0.709; in [5], 0.729; in assay [6], 1.02. For the same compound, the figures for the composite z-score (with Sam68 (KHDRBS1); in assay [7]; in [8]) were 0.462, 1.16 and 1.14, respectively. Further, the composite Z-score in assay [1] was 2.71 (inactive).
For the compound `COc1cc(C(O)C2C=CC3C(=O)N(c4ccccc4)C(=O)C3N2Nc2ccccc2)cc(OC)c1OC` (stereo not given), the composite z-score with Albumin (Bos taurus) was 0.993; in assay [2], 0.416; in assay [3], -0.0742; in assay [4], 0.573; in assay [5], 2.89; in assay [6] it was 0.496. In addition, the composite z-score in the assay with Sam68 (KHDRBS1) is 1.31; in [7], -0.872; in [8], 1.15. Further, in assay [1], the composite Z-score is 0.328 (inactive).
`C=C(COC)C(=O)CC[C@H](OC(=O)c1cccnc1)c1ccc(OCCO)cc1`: the composite z-score with Albumin (Bos taurus) is -0.286; in assay [2], 0.201; in assay [3], -0.128; in assay [4], 0.665; in [5], 0.709; in [6], 1.53. Moreover, the composite z-score with Sam68 (KHDRBS1) worked out at 1.14; in assay [7], 0.563; in [8], 0.293. In addition, in [1], the composite Z-score was 0.509 (inactive).
Turning to `C=CCN1Cc2ccccc2[C@H]2OC(c3ccc(OCCCO)cc3)=N[C@@]2(CCS(=O)(=O)c2ccccc2)C1=O`, the composite z-score with Albumin (Bos taurus) was 0.465; in assay [2], 0.0562; in assay [3], -0.0135; in assay [4] it was 0.614; in assay [5], 3.07; in assay [6], 0.333. The composite z-score in the assay with Sam68 (KHDRBS1) was found to be 1.31; in assay [7], 0.843; in assay [8] it was 1.16. In assay [1], the composite Z-score was 1.79 (inactive).
For the compound `O=C(NCc1ccccc1)[C@@H]1c2ccccc2C(=O)N(Cc2ccc(OC(F)(F)F)cc2)[C@H]1c1ccc(CO)cc1`, the composite z-score in the assay with Albumin (Bos taurus) is 0.0192; in assay [2] it was -0.155; in assay [3] it was -0.11; in assay [4], 0.694; in assay [5], 2.29; in assay [6] it was 0.633. For the same compound, the composite z-score with Sam68 (KHDRBS1) is 0.258; in assay [7], -0.431; in assay [8] it was -0.278. Further, in assay [1], the composite Z-score is 2.41 (inactive).
`O=C1NC(=O)C2C1C=CC(C(O)c1ccc(B(O)O)cc1)N2Nc1ccc(Cl)cc1Cl` (stereo not given): the composite z-score with Albumin (Bos taurus) was 0.0179; in assay [2], 0.0864; in assay [3], 0.119; in [4] it was 0.753; in [5], 0.546; in assay [6], -0.11. Also, the results for the composite z-score (with Sam68 (KHDRBS1); in assay [7]; in [8]) were -0.597, 0.0005 and 0.423, respectively. The composite Z-score in [1] was 0.168 (inactive).
Consider `CCOC(=O)c1cn(C[C@H](Cc2ccccc2)NC(=O)N[C@H](CO)CCc2oc(C(C)=O)c(C(=O)OC)c2C(=O)OC)nn1`, for which the composite z-score with Albumin (Bos taurus) was 0.576; in assay [2], 0.269; in [3] it was -0.123; in assay [4] it was 0.443; in assay [5], 1.57; in [6], 0.131. The figures for the composite z-score (in the assay with Sam68 (KHDRBS1); in [7]; in assay [8]) were 1.3, 1.17 and 0.883, respectively. Besides, the composite Z-score in assay [1] is 0.511 (inactive).
For the compound `COCCOC(=O)N1C(=O)[C@@]2(c3cc(C#CCCO)ccc31)[C@H](C(N)=O)[C@H]1C(=O)O[C@H](c3ccccc3)[C@H](c3ccccc3)N1[C@@H]2c1ccccc1OCCO`, the composite z-score was 0.69 with Albumin (Bos taurus); 0.0727 in [2]; -0.14 in assay [3]; 0.552 in [4]; 1.54 in [5]; 0.45 in assay [6]. The composite z-score with Sam68 (KHDRBS1) was 1.3; in assay [7], -0.0675; in assay [8] it was 1.14. Also, the composite Z-score in assay [1] is 0.689 (inactive).
Consider `[N-]=[N+]=Nc1ccccc1C[C@]1(C(=O)N2CCOCC2)N=C(c2ccc(OCCCO)cc2)O[C@H]1c1ccccc1N=[N+]=[N-]`, for which the composite z-score was 0.832 with Albumin (Bos taurus); 0.472 in [2]; -0.14 in assay [3]; 0.648 in assay [4]; 3.09 in assay [5]; 0.654 in assay [6]. The composite z-score in the assay with Sam68 (KHDRBS1) is 1.28; in assay [7], 0.86; in assay [8], 1.15. Further, the composite Z-score in assay [1] was 0.317 (inactive).
For the compound `O=C1C[C@@](C(=O)O)(c2ccc([N+](=O)[O-])cc2)[C@@H](c2ccc(CO)cc2)N1C1CCCCC1`, the composite z-score in the assay with Albumin (Bos taurus) is 0.88; in assay [2] it was 0.204; in [3], -0.0029; in assay [4] it was 0.508; in assay [5], 2.02; in [6] it was 0.281. Also, the composite z-score worked out at 1.34 with Sam68 (KHDRBS1), 0.0583 in assay [7] and 1.05 in assay [8]. Also, in assay [1], the composite Z-score is 0.628 (inactive).
In the case of `O=C1OCCC=C[C@H]2OC34C=CCN(c5ccc6ccccc6c5)C(=O)[C@H]3N(CCO)C(=O)[C@@H]4C12` (stereo not given in full), the composite z-score is -0.594 with Albumin (Bos taurus); -0.571 in assay [2]; -0.445 in assay [3]; 0.368 in [4]; -0.237 in assay [5]; -0.162 in assay [6]. The composite z-score in the assay with Sam68 (KHDRBS1) was -0.362; in assay [7], -0.976; in [8], -0.403. The composite Z-score in [1] is 0.465 (inactive).
For the compound `COc1ccc(NN2C(C(O)c3ccc(I)cc3)C=CC3C(=O)N(C4CCCCC4)C(=O)C32)cc1` (stereo not given), the composite z-score with Albumin (Bos taurus) was 0.843; in [2] it was 0.394; in assay [3] it was -0.075; in assay [4], 0.444; in [5], 1.53; in assay [6], 0.444. Further, the composite z-score with Sam68 (KHDRBS1) was 1.32; in [7], -0.195; in [8], 1.1. In addition, the composite Z-score in [1] was 0.84 (inactive).
`C[N+](C)(C)CCCC[C@@H]1NC(=O)[C@H]2C[C@@H](C(=O)NCCCCCNC(=O)CS)[C@@H](c3cccc(OCCO)c3)N2C1=O`: the composite z-score with Albumin (Bos taurus) was 0.479; in assay [2] it was -0.0881; in assay [3], -0.115; in [4], 0.69; in assay [5], 1.63; in [6], 0.985. Also, the composite z-score in the assay with Sam68 (KHDRBS1) was determined as 0.165; in [7], 0.245; in assay [8], 0.896. Further, the composite Z-score in [1] was 0.518 (inactive).
Turning to `O=C1[C@H]2C=C(I)[C@H](C[C@@H]2OCCCCCCO)[C@@]12CO2`, the composite z-score in the assay with Albumin (Bos taurus) is 0.683; in assay [2], 0.0876; in [3] it was -0.112; in [4] it was 0.751; in assay [5] it was -0.298; in [6], -0.16. Also, the composite z-score in the assay on Sam68 (KHDRBS1) was -0.747; in assay [7], 1.24; in assay [8], -1.05. The composite Z-score in [1] was 0.047 (inactive).
Consider `C=CCOC(=O)[C@@H]1[C@H]2C(=O)O[C@H](c3ccccc3)[C@H](c3ccccc3)N2[C@H](c2ccc(OCCOC(=O)[C@H]3C[C@H]4C(=O)NCC(=O)N4[C@H]3c3cccc(OCCO)c3)cc2)[C@@]12C(=O)Nc1ccc(I)cc12`, for which the composite z-score in the assay with Albumin (Bos taurus) was -0.735; in [2], -0.006; in [3] it was -0.06; in [4], 0.636; in assay [5], 1.96; in assay [6], 0.397. For the same compound, the composite z-score was 1.3 in the assay on Sam68 (KHDRBS1), 1.02 in assay [7] and 1.19 in [8]. In addition, in assay [1], the composite Z-score is 0.614 (inactive).

The values are drawn from PubChem BioAssay.
